First the molecules themselves.
B1: ATGCTTCG (ssRNA)
RNA 1: GAGUUCUACAGUCCGACGAUCCCAACAUGCUUCGCACCUGGAAUUCUCGGGUGCCAA
RNA 2: UGGAGUGUGACAAUGGUGUUUG
DNA 1: GATCGTCGGACTGTAGAACTC
DNA 2: TTGGCACCCGAGAATTCCA
modifications: constant regions annealed to DNA blockers; guide miR-122 5' phosphate
B2: GCATTTCG (ssRNA)
RNA 1: GAGUUCUACAGUCCGACGAUCCCAACGCAUUUCGCACCUGGAAUUCUCGGGUGCCAA
RNA 2: UGGAGUGUGACAAUGGUGUUUG
DNA 1: GATCGTCGGACTGTAGAACTC
DNA 2: TTGGCACCCGAGAATTCCA
modifications: constant regions annealed to DNA blockers; guide miR-122 5' phosphate
B3: ACATTCTA (ssRNA)
RNA 1: GAGUUCUACAGUCCGACGAUCCCAACACAUUCUACACCUGGAAUUCUCGGGUGCCAA
RNA 2: UGGAGUGUGACAAUGGUGUUUG
DNA 1: GATCGTCGGACTGTAGAACTC
DNA 2: TTGGCACCCGAGAATTCCA
modifications: constant regions annealed to DNA blockers; guide miR-122 5' phosphate
B4: ACGTTCCG (ssRNA)
RNA 1: GAGUUCUACAGUCCGACGAUCCCAACACGUUCCGCACCUGGAAUUCUCGGGUGCCAA
RNA 2: UGGAGUGUGACAAUGGUGUUUG
DNA 1: GATCGTCGGACTGTAGAACTC
DNA 2: TTGGCACCCGAGAATTCCA
modifications: constant regions annealed to DNA blockers; guide miR-122 5' phosphate
B5: ACATCTTA (ssRNA)
RNA 1: GAGUUCUACAGUCCGACGAUCCCAACACAUCUUACACCUGGAAUUCUCGGGUGCCAA
RNA 2: UGGAGUGUGACAAUGGUGUUUG
DNA 1: GATCGTCGGACTGTAGAACTC
DNA 2: TTGGCACCCGAGAATTCCA
modifications: constant regions annealed to DNA blockers; guide miR-122 5' phosphate
B6: GTACTCTG (ssRNA)
RNA 1: GAGUUCUACAGUCCGACGAUCCCAACGUACUCUGCACCUGGAAUUCUCGGGUGCCAA
RNA 2: UGGAGUGUGACAAUGGUGUUUG
DNA 1: GATCGTCGGACTGTAGAACTC
DNA 2: TTGGCACCCGAGAATTCCA
modifications: constant regions annealed to DNA blockers; guide miR-122 5' phosphate
B7: ATATCCTA (ssRNA)
RNA 1: GAGUUCUACAGUCCGACGAUCCCAACAUAUCCUACACCUGGAAUUCUCGGGUGCCAA
RNA 2: UGGAGUGUGACAAUGGUGUUUG
DNA 1: GATCGTCGGACTGTAGAACTC
DNA 2: TTGGCACCCGAGAATTCCA
modifications: constant regions annealed to DNA blockers; guide miR-122 5' phosphate
B8: ATACTCTG (ssRNA)
RNA 1: GAGUUCUACAGUCCGACGAUCCCAACAUACUCUGCACCUGGAAUUCUCGGGUGCCAA
RNA 2: UGGAGUGUGACAAUGGUGUUUG
DNA 1: GATCGTCGGACTGTAGAACTC
DNA 2: TTGGCACCCGAGAATTCCA
modifications: constant regions annealed to DNA blockers; guide miR-122 5' phosphate
B9: ACGCTTCG (ssRNA)
RNA 1: GAGUUCUACAGUCCGACGAUCCCAACACGCUUCGCACCUGGAAUUCUCGGGUGCCAA
RNA 2: UGGAGUGUGACAAUGGUGUUUG
DNA 1: GATCGTCGGACTGTAGAACTC
DNA 2: TTGGCACCCGAGAATTCCA
modifications: constant regions annealed to DNA blockers; guide miR-122 5' phosphate
B10: ATATCTCG (ssRNA)
RNA 1: GAGUUCUACAGUCCGACGAUCCCAACAUAUCUCGCACCUGGAAUUCUCGGGUGCCAA
RNA 2: UGGAGUGUGACAAUGGUGUUUG
DNA 1: GATCGTCGGACTGTAGAACTC
DNA 2: TTGGCACCCGAGAATTCCA
modifications: constant regions annealed to DNA blockers; guide miR-122 5' phosphate
B11: GCACCTTG (ssRNA)
RNA 1: GAGUUCUACAGUCCGACGAUCCCAACGCACCUUGCACCUGGAAUUCUCGGGUGCCAA
RNA 2: UGGAGUGUGACAAUGGUGUUUG
DNA 1: GATCGTCGGACTGTAGAACTC
DNA 2: TTGGCACCCGAGAATTCCA
modifications: constant regions annealed to DNA blockers; guide miR-122 5' phosphate

Chain of AGO2 A367P (Q9UKV8 whole entry A367P/S387D/S824A/S828D/S831D/S834A): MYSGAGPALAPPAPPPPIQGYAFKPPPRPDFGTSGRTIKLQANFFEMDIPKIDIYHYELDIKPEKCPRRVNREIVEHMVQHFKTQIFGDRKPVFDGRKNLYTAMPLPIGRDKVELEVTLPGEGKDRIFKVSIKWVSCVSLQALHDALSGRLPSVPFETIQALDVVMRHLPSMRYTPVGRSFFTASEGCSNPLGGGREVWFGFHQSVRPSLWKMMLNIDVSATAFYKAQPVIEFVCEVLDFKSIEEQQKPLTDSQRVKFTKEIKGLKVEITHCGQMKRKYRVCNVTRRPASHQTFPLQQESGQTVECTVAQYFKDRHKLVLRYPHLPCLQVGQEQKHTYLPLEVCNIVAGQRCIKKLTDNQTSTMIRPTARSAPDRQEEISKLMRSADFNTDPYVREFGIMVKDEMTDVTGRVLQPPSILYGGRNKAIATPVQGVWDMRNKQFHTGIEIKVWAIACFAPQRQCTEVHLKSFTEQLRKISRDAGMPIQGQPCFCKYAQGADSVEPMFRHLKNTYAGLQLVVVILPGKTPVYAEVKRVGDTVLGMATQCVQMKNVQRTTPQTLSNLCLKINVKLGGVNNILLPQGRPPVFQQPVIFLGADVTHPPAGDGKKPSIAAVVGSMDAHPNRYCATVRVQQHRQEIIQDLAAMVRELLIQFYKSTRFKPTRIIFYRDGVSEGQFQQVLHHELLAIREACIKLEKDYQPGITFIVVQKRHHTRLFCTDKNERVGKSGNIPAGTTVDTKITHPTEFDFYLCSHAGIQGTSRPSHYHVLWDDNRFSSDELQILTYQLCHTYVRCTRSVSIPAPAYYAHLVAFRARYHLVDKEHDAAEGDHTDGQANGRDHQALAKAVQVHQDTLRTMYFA
Chain of AGO2 L192P (Q9UKV8 whole entry L192P/S387D/S824A/S828D/S831D/S834A): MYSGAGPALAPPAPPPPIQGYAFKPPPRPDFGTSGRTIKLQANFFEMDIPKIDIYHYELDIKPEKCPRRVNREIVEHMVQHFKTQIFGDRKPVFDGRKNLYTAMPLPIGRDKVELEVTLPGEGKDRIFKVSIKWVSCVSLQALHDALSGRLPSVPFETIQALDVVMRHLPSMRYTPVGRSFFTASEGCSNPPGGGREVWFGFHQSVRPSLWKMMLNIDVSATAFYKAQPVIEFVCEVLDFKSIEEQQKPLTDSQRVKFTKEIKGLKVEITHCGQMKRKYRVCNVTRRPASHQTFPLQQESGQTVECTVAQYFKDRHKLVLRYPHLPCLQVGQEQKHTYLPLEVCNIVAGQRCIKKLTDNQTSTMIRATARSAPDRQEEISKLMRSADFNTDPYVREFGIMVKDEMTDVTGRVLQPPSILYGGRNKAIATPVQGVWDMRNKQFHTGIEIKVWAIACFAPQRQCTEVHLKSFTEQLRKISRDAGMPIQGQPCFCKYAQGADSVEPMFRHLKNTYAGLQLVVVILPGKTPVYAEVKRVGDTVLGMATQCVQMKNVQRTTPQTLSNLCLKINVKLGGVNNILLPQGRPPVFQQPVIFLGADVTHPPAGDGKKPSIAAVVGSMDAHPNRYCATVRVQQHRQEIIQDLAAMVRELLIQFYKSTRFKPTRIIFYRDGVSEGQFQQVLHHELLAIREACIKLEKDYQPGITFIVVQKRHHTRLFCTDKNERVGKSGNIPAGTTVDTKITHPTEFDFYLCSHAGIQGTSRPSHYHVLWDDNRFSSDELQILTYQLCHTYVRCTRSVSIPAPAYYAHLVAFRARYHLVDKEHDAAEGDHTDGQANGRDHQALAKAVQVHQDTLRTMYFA
Chain of AGO2 F182del (Q9UKV8 other isoform, or with tags, fused parts or gaps S387D;S824A;S828D;S831D;S834A;del182-182): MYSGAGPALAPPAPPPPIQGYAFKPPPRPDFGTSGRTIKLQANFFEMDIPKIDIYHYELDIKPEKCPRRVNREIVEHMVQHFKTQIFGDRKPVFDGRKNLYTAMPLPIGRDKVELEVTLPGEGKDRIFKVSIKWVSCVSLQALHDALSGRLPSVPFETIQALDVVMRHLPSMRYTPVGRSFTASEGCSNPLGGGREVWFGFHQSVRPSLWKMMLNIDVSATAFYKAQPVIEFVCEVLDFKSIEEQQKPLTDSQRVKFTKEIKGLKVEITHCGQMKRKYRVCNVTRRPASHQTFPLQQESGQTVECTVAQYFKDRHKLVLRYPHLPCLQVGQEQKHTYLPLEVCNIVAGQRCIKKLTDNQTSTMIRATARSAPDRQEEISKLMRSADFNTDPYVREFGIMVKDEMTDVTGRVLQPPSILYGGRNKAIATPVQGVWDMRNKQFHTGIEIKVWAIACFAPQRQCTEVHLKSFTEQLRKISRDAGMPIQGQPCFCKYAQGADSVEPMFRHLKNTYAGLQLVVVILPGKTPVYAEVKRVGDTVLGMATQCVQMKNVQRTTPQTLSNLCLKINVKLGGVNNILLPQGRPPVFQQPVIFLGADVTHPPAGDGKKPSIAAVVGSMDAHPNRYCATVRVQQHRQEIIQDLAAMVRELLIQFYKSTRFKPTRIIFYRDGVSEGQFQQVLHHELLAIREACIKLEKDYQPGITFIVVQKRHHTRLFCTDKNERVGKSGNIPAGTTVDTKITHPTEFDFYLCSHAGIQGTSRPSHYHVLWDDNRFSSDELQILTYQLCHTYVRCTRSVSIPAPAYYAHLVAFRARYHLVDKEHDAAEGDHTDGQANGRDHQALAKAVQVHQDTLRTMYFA

One assay has as its target AGO2 L192P (Homo sapiens, UniProt Q9UKV8 1-859, L192P;S387D;S824A;S828D;S831D;S834A). Nature of the assay: RNA Bind-n-Seq (nitrocellulose filter binding and sequencing); miR-122 guide loaded in AGO2; 60 min incubation; 30 mM Tris pH 8.0, 100 mM potassium acetate, 2 mM magnesium acetate, 0.5 mM TCEP, 0.005% NP-40, 0.01 mg/ml yeast tRNA; 3 nM AGO2-miR-122, 100 nM RNA library; 60; high values mean tight binding. The following applies: protein: recombinant; tags: His6 (N-terminal, pFastBac HTA). The procedure, abridged:
(§1)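 Fold enrichment is each target's read fraction divided by its read fraction in the input library. Sf9 insect cells expressed His-tagged AGO2 from baculovirus; the protein was loaded with a synthetic guide RNA and purified by Ni-NTA and a biotinylated capture oligo. The bound RNA was extracted, reverse-transcribed, barcode-amplified and sequenced on Illumina.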
As for B1, the binding signal was 0.336 fold enrichment over input.

Regarding B2, the binding signal was 0.358 fold enrichment over input.

Turning to B3, the binding signal is 0.493 fold enrichment over input.

Regarding B4, the binding signal was 0.361 fold enrichment over input.

Take B5: the binding signal is 0.519 fold enrichment over input.

On to B6, for which the binding signal is 0.332 fold enrichment over input.

B7: the binding signal is 0.467 fold enrichment over input.

Take B8: the binding signal was 0.349 fold enrichment over input.

Take B9: the binding signal is 0.346 fold enrichment over input.

B10: the binding signal was 0.351 fold enrichment over input.

As for B11, the binding signal is 0.387 fold enrichment over input.

The target in the next assay is AGO2 A367P (Homo sapiens, UniProt Q9UKV8 1-859, A367P;S387D;S824A;S828D;S831D;S834A). The description is as above. The following applies: protein: recombinant; tags: His6 (N-terminal, pFastBac HTA). Summed up:
as §1
Regarding B1, the binding signal was 0.127 fold enrichment over input.

With B2, the binding signal is 0.127 fold enrichment over input.

As for B3, the binding signal was 0.178 fold enrichment over input.

Turning to B4, the binding signal is 0.128 fold enrichment over input.

On to B5, for which the binding signal is 0.197 fold enrichment over input.

For the molecule B6, the binding signal is 0.134 fold enrichment over input.

For the molecule B7, the binding signal is 0.17 fold enrichment over input.

For B8, the binding signal is 0.134 fold enrichment over input.

B9: the binding signal is 0.139 fold enrichment over input.

B10: the binding signal is 0.124 fold enrichment over input.

Consider B11, for which the binding signal is 0.154 fold enrichment over input.

The next assay deals with AGO2 T357M (Homo sapiens, UniProt Q9UKV8 1-859, T357M;S387D;S824A;S828D;S831D;S834A). The assay is described as above. The settings on record: protein: recombinant; tags: His6 (N-terminal, pFastBac HTA). Summed up: as §1
Chain of AGO2 T357M (Q9UKV8 whole entry T357M/S387D/S824A/S828D/S831D/S834A): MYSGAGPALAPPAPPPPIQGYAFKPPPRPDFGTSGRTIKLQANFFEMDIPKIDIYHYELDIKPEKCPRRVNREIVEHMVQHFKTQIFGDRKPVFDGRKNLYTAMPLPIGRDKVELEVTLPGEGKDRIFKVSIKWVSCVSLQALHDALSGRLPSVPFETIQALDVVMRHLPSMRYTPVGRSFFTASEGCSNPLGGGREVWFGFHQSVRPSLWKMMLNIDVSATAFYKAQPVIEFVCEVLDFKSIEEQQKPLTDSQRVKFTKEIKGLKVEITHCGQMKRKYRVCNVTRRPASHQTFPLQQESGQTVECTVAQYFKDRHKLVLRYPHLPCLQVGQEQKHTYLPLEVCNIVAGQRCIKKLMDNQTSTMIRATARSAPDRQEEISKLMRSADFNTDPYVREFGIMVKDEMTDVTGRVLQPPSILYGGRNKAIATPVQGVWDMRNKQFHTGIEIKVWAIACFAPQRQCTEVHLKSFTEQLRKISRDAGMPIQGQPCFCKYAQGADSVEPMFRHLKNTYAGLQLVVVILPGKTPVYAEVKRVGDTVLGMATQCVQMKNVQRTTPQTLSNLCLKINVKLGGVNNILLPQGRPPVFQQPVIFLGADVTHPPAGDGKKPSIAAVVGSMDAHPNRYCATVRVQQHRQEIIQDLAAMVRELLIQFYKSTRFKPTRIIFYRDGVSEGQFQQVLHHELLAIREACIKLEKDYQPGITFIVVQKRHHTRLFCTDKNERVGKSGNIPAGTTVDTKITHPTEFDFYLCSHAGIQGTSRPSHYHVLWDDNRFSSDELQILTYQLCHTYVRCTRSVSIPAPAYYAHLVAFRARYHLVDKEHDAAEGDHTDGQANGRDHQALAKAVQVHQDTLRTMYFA
With B1, the binding signal is 0.474 fold enrichment over input.

Consider B2, for which the binding signal was 0.486 fold enrichment over input.

As for B3, the binding signal is 0.557 fold enrichment over input.

As for B4, the binding signal was 0.44 fold enrichment over input.

With B5, the binding signal was 0.562 fold enrichment over input.

On to B6, for which the binding signal is 0.423 fold enrichment over input.

Consider B7, for which the binding signal was 0.569 fold enrichment over input.

With B8, the binding signal is 0.504 fold enrichment over input.

As to B9, the binding signal was 0.445 fold enrichment over input.

Consider B10, for which the binding signal is 0.398 fold enrichment over input.

Turning to B11, the binding signal is 0.503 fold enrichment over input.

The next assay addresses AGO2 F182del (Homo sapiens, UniProt Q9UKV8 1-859, S387D;S824A;S828D;S831D;S834A;del182-182). The description is as above. The following applies: protein: recombinant; tags: His6 (N-terminal, pFastBac HTA). The procedure, abridged: as §1
In the case of B3, the binding signal is 0.309 fold enrichment over input.

Take B5: the binding signal was 0.33 fold enrichment over input.

(Values after article PMC12529666, “Dysregulation of AGO2-miRNA dynamics underlies the AGO2-associated Lessel–Kreienkamp syndrome”.)
